Source: PubChem
CYP2C9 activ = human CYP2C9 activators, primary screen, biochemical, luminescence | Cytochrome P450 2C9 (Homo sapiens), P11712 | recombinant CYP2C9, luciferin-H conversion; hits give high values; factor 1 = untreated enzyme, 0 = blocked | activation factor at 5 µM | 96,000 tested, 1.4% active | AID 1024, 2008;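 active = activation factor of 2 or more for CYP2C9 at a 5 µM dose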;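 note: 0 = sulfaphenazole-blocked wells and 1 = vehicle-only wells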
Target sequence (P11712 whole entry, looked up): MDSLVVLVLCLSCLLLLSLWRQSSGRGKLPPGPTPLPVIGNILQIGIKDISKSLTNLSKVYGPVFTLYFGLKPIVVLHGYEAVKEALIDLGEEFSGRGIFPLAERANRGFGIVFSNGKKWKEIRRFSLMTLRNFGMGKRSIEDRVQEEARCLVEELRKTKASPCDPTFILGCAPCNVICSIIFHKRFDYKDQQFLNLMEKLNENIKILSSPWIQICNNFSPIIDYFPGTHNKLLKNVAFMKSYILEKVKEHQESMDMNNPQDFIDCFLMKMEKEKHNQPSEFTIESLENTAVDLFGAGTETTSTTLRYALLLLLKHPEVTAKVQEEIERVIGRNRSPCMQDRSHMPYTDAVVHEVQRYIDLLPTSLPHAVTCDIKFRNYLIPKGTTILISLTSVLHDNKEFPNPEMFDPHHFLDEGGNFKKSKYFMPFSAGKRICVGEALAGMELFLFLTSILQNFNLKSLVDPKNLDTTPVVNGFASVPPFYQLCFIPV
Mac1 fbg enh = enhancers of CD11b/CD18 adhesion to fibrinogen, primary screen, K562 cells, luminescence; Integrin beta-2 (Homo sapiens) + Integrin alpha-M (Homo sapiens), P05107+P11215; ATPlite luminescence; activation, % at 10 µM; 93,000 tested, 0.07% active;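 active = 10 µM primary screen giving 50% or more activity, confirmed by 40% or more on retest at that dose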
Mac1 fbg inh = inhibitors of CD11b/CD18 adhesion to fibrinogen, primary screen, K562 cells, luminescence. Integrin beta-2 (Homo sapiens) + Integrin alpha-M (Homo sapiens), P05107+P11215. ATPlite luminescence; Mn2+ added to activate the integrin. inhibition, % at 10 µM. 93,000 tested, 0.54% active. AID 1497, 2009;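 active = primary inhibition of 50% or more at 10 µM, then 40% or more on retest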
CYP2C19 inh = blockers of cytochrome P450 2C19 activity – biochemical, luminescence, ADME assay, primary screen; P33261; CYP2C19 Supersomes, luciferin-H EGE luminescence, 30 min; inhibition, % at 5 µM; 96,000 tested, 21% active; AID 778, 2007;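 active = CYP2C19 inhibition above a set limit at 5 µM in the primary screen, cut at about 50% in these data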;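 note: plate controls were negative control wells for no effect and 2.5 mM tranylcypromine positive control for full effect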
CYP2C9 inh = blockers of cytochrome P450 2C9 activity – biochemical, luminescence, ADME assay, primary screen | P11712 | CYP2C9 Supersomes, luciferin-H conversion | inhibition, % at 5 µM | 96,000 tested, 20% active;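 active = blocking of liver enzyme CYP2C9 beyond about 50% at 5 µM, limit read from the data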
CYP2C19 activ = human CYP2C19 activators, primary screen, biochemical, luminescence. Cytochrome P450 2C19 (Homo sapiens), P33261. recombinant CYP2C19, luciferin-H EGE luminescence; hits give high values; 0 = fully inhibited enzyme, 1 = untreated enzyme. activation factor at 5 µM. 96,000 tested, under 10 active;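 active = activation factor of at least 2 at 5 µM in the primary screen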;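 note: 0 = wells with 2.5 mM tranylcypromine and 1 = vehicle-only wells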
* marks the source's active call; other numbers are inactive results; nt = no result given. Shown are actives, neighbours in structure and some others; about 28% of the full set was active somewhere.

SMILES	CYP2C9 activ	Mac1 fbg enh	Mac1 fbg inh	CYP2C19 inh	CYP2C9 inh	CYP2C19 activ
C(=N\n1cnnc1)/c1cn(-c2cccs2)nc1-c1ccccc1	0.3	0.7	5.0	81.2*	70.5*	0.2
Cc1ccc(-n2c(C)cc(C(=S)N3CCOCC3)c2C)cc1C	0.6	nt	nt	86.7*	36.8	0.1
COc1ccc(S(=O)(=O)Nc2nc3n(n2)C(c2ccc(Cl)cc2)CC(=O)N3)cc1 (stereo unspecified)	0.8	-4.8	7.4	-19.0	20.5	1.2
CCOC(=O)N1CCN(C(=O)CSc2nnc(Cc3ccccc3)o2)CC1	0.9	-4.9	-2.7	-5.9	5.9	1.1
O=C(CSC1=NCCS1)NC1CCCC1	1	nt	nt	26.1	0.3	0.7
Cc1ccc(O)c(CC(C)C)n1	1	4.1	-6.9	-0.9	-0.4	1
CCCNC(=O)COC(=O)c1[nH]c(C)c(C(=O)OCC)c1C	0.4	-3.0	1.6	44.2	64.4*	0.6
O=C(CCCSc1nnc(-c2cccs2)n1CC1CCCO1)c1ccccc1 (stereo unspecified)	0.3	2.7	1.6	73.1*	69.2*	0.3
CC(C)(C)C(=O)/C(C#N)=c1\s/c(=C\c2ccncc2)c(=O)n1CCCN1CCOCC1	0.8	-4.3	1.8	32.1	21.9	0.7
COc1cccc(N(C(=O)c2cccs2)c2nc3ccccc3s2)c1	0.8	-0.4	4.3	4.7	20.7	1
CCc1cc2c(=O)n(CC)c(SC(C)C(=O)Nc3c(C)n(C)n(-c4ccccc4)c3=O)nc2s1 (stereo unspecified)	0.5	-4.7	-2.0	23.1	45.9	0.8
O=C(Nc1ccc(-c2nc3ccccc3o2)cc1)c1ccc(N2C(=O)C3C4C=CC(C4)C3C2=O)cc1 (stereo unspecified)	0.9	2.4	37.2	-19.2	7.4	1.2
COc1cccc(NCc2cc(=O)oc3cc(-c4ccccc4)c(O)cc23)c1	nt	55.3	-17.1	nt	nt	nt
COc1cc(NC(=S)NCc2ccco2)cc(OC)c1	0.9	-1.4	-23.1	67.4*	10.3	0.3
CCOC(=O)c1cc(-c2ccc(C)o2)n[nH]1	0.5	-1.1	-1.3	42.3	52.2*	0.6
Fc1ccc(Cn2cnc3ccccc32)cc1	0.9	-3.6	10.2	43.9	12.6	0.6
COc1cccc(C2CC(c3cccs3)=NN2C(=O)CSc2nc3ccccc3o2)c1OC (stereo unspecified)	nt	1.7	1.2	nt	nt	nt
CC1=C(C#N)C(Nc2ccc(Cl)cn2)(C(F)(F)F)C(=O)N1 (stereo unspecified)	0.8	1.5	2.8	82.9*	20.8	0.2
O=C(CSc1n[nH]c(-c2ccccc2)n1)c1ccc(O)c(O)c1	0.4	-7.1	2.8	64.0*	55.7*	0.4
CCOC(=O)N1CCN(C(=O)Nc2ccccc2Cl)CC1	1	6.1	-12.0	15.6	-4.9	0.8
CCCn1c(CNc2ccc(Br)cc2)nc2ccccc21	0.1	-3.4	62.3*	98.0*	92.4*	0
O=C(CC(c1ccco1)C1CCCCC1=O)c1ccco1 (stereo unspecified)	0.4	-6.7	-13.6	52.9*	55.4*	0.5
CCN(CC(=O)NC(C)C)C(=O)c1ccc(S(=O)(=O)N(C)c2ccccc2OC)cc1	0.9	-1.0	8.8	7.7	14.8	0.9
CCOC(=O)Cn1nnnc1C(CC)N(Cc1cccs1)Cc1cc2cc(C)ccc2[nH]c1=O (stereo unspecified)	0.2	-3.5	-12.1	94.9*	85.0*	0.1
Cc1nc(NNC(=O)c2ccc(Cl)cc2Cl)cc(-c2ccccc2)n1	0.5	-1.3	-10.1	-7.7	51.3*	1.1
SMILES	CYP2C9 activ	Mac1 fbg enh	Mac1 fbg inh	CYP2C19 inh	CYP2C9 inh	CYP2C19 activ
CC(=O)C1=C(C)N(Cc2ccco2)C(=O)C1(NC(=O)C1CCCCC1)C(F)(F)F (stereo unspecified)	0.7	-3.6	-30.1	-7.8	26.8	1.1
COc1ccc(OC)c2[nH]c(=O)c(CCNC(=O)c3ccc(S(=O)(=O)N4CCCC4)cc3)cc12	0.4	nt	nt	44.1	62.0*	0.6
CCOC(=O)c1c(C)[nH]c(C(=O)COC(=O)c2ccncc2)c1C	0.1	-5.9	11.9	15.5	91.6*	0.8
COc1cccc(-n2c(SCC(N)=O)nnc2-c2c[nH]c3ccccc23)c1	0.7	2.1	-8.0	89.2*	30.7	0.1
Cc1c(NC(=O)c2ccc3c(c2)OCO3)cccc1-c1nc2ccccc2o1	0.3	4.2	29.0	49.8	68.7*	0.5
COc1ccccc1NC(=O)CSc1nc(O)cc(=O)[nH]1	1.1	-0.2	-24.9	-17.9	-5.3	1.2
Cc1ccc(C=NCc2ccncc2)c(O)c1	0.3	-4.9	15.2	75.5*	72.0*	0.2
CCSCCNC(=O)c1cncc(Br)c1	0.7	2.3	5.5	25.1	30.6	0.7
CCOC(=O)CSC(CC)C(=O)Nc1nnc(CC)s1 (stereo unspecified)	0.6	1.7	-28.8	-3.9	42.2	1
CC(C)CCC1CC(CSC(=N)N)OC1=O (stereo unspecified)	1.2	-3.0	10.7	1.1	-17.3	1
O=C(NN1C(=O)c2ccccc2NC1c1ccccn1)c1ccccc1 (stereo unspecified)	nt	2.8	-17.0	nt	nt	nt
CCOC(=O)c1cccc(NC(=O)C2CCN(S(=O)(=O)c3cnc[nH]3)CC2)c1	0	-1.5	-5.3	99.1*	100.3*	0
CCn1cc(CNC(=O)c2cc(-c3cc(OC)ccc3OC)nc3ccccc23)c(C)n1	nt	-5.7	-7.8	nt	nt	nt
CCOC(=O)c1ccc(CSc2n[nH]c(C)n2)o1	0.8	-0.4	-5.0	65.4*	20.5	0.3
CC(=O)C1=C(c2ccccc2)NC(=O)NC1c1ccccc1OCC#N (stereo unspecified)	1.1	-0.4	-20.0	-4.9	-8.6	1
O=C(NCc1ccco1)c1ccc(Cn2c(=O)c3sccc3n(Cc3cccc(F)c3)c2=O)cc1	0.1	-3.9	9.5	86.8*	85.2*	0.1
Cc1c(NC(=O)C(C)OC(=O)c2c3c(nc4ccccc24)CCC3)c(=O)n(-c2ccccc2)n1C (stereo unspecified)	nt	6.4	-17.8	nt	nt	nt
